Common to all, as to experiment: DAPPL (digital affinity profiling via proximity ligation, sequencing); 10 mM Tris-HCl pH 7.5, 50 mM NaCl, 1 mM DTT, 4% glycerol, room temperature, 30 min; GST-TFs on glutathione beads, 16-mer random dsDNA library, 0.1% formaldehyde crosslink after washing; high values mean tight binding
Common to all, as to details: protein: recombinant; tags: N-terminal GST; dsDNA, one strand shown

Assay [1] concerns the target T1, ELK1 (Homo sapiens, UniProt P19419 1-428).
T1 sequence: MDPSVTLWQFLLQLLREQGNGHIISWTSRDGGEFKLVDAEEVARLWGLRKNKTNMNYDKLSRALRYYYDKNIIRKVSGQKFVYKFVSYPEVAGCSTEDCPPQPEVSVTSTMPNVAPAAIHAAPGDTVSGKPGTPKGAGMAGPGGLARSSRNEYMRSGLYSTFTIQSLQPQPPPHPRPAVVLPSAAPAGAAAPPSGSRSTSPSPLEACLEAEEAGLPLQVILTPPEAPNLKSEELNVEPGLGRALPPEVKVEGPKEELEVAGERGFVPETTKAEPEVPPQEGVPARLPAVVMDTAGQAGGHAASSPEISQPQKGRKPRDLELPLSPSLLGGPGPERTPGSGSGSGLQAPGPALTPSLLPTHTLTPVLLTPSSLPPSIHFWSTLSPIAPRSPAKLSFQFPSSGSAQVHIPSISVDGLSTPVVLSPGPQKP
In short, it runs like this: (§1)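 GST fusions of human transcription factors were expressed in yeast and captured with glutathione beads. Once given DNA barcodes and pooled alongside a tag-only sample, they were incubated for 30 min at room temperature with 200 nmole of a random double-stranded 16-mer DNA library in Tris/NaCl/DTT/glycerol buffer, then washed, crosslinked (0.1% formaldehyde), proximity-ligated, PCR-amplified and sequenced on an Illumina NextSeq500. The binding signal of each hexamer is its read frequency for a factor divided by its frequency for the tag-only sample.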

The target in assay [2] is ELF1 (Homo sapiens, UniProt P32519 1-619). In short, it runs like this:
as §1

In assay [3] the target is T2, EHF (Homo sapiens, UniProt Q9NZC4 1-300).
T2 sequence: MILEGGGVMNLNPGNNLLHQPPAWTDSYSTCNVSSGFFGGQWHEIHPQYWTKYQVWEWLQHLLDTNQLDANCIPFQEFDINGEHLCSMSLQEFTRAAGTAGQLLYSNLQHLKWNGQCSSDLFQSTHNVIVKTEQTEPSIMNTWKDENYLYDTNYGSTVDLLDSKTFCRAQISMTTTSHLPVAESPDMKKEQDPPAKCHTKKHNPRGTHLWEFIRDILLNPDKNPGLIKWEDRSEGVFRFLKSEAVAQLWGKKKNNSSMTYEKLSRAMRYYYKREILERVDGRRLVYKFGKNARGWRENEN
The essentials:
as §1

For assay [4], the target named is T3, FEV (Homo sapiens, UniProt Q99581 1-238).
T3 sequence: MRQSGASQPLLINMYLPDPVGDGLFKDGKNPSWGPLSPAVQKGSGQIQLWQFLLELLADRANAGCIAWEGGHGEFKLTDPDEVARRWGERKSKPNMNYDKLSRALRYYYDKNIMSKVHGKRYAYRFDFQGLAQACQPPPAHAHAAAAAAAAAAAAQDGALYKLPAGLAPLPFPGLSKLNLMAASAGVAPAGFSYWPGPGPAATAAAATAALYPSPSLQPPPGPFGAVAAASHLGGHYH
In short, it runs like this: as §1

Assay [5] deals with ETV5 (Homo sapiens, UniProt P41161 1-510). In short, it runs like this:
as §1

Assay [6] concerns the target T4, ELK4 (Homo sapiens, UniProt P28324-2 1-405).
T4 sequence: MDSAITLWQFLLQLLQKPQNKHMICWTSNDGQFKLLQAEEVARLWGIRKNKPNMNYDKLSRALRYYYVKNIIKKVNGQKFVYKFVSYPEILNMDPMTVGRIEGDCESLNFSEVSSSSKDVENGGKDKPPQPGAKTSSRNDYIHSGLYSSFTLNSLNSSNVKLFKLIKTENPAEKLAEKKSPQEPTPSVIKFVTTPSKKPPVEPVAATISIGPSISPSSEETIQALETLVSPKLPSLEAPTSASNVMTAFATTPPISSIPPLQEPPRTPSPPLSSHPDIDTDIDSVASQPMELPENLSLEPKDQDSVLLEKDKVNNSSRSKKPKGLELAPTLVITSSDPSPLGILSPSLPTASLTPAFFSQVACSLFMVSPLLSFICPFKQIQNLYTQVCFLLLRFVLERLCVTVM
The essentials:
as §1

Assay [7] deals with T5, ETV2 (Homo sapiens, UniProt O00321 1-342).
T5 sequence: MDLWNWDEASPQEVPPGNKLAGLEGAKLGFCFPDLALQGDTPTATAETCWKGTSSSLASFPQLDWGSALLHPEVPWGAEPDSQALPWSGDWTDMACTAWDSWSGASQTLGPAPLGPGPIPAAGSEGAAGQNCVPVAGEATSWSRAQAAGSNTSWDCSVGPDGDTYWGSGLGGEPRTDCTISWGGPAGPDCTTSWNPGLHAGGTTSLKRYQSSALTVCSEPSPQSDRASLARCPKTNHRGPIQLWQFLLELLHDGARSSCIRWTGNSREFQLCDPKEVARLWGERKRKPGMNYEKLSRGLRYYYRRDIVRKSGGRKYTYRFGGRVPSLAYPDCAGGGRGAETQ
In short, it runs like this: as §1

For assay [8], the target named is T6, ERF (Homo sapiens, UniProt P50548 1-548).
T6 sequence: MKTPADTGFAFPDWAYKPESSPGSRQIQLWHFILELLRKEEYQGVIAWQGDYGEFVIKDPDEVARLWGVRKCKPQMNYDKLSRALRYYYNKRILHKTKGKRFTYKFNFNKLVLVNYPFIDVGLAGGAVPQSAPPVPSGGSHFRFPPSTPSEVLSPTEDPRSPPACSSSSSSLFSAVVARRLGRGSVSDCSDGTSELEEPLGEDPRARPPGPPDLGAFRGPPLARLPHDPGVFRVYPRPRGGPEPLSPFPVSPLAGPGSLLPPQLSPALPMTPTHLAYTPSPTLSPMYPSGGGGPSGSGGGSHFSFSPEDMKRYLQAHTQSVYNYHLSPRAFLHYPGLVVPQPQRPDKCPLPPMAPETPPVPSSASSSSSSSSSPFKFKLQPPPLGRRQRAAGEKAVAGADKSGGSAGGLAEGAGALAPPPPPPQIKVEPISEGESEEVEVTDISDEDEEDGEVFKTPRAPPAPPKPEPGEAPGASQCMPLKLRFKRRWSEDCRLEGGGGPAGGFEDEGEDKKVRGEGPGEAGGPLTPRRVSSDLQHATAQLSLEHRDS
The essentials: as §1

For assay [9], the target named is T7, ETV7 (Homo sapiens, UniProt Q9Y603 1-341).
T7 sequence: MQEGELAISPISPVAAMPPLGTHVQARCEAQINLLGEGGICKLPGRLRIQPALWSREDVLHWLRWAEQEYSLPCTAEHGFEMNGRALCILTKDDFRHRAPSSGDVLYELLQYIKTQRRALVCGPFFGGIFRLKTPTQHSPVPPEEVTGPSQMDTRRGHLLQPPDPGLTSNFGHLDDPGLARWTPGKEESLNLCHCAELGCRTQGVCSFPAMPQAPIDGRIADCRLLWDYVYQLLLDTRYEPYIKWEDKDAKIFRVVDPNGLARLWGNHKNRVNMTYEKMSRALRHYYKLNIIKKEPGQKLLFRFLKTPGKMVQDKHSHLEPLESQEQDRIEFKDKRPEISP
In short, it runs like this:
as §1

The target of assay [10] is T8, ETV3 (Homo sapiens, UniProt P41162-2 1-143).
T8 sequence: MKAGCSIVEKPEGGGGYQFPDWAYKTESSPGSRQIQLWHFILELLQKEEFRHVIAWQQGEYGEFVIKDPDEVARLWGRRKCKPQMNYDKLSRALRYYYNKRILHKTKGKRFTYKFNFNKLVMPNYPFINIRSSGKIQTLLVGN
The essentials: as §1

Assay [11] deals with ELF4 (Homo sapiens, UniProt Q99607 1-663). In short, it runs like this: as §1
Chain of ELF4 (Q99607 whole entry): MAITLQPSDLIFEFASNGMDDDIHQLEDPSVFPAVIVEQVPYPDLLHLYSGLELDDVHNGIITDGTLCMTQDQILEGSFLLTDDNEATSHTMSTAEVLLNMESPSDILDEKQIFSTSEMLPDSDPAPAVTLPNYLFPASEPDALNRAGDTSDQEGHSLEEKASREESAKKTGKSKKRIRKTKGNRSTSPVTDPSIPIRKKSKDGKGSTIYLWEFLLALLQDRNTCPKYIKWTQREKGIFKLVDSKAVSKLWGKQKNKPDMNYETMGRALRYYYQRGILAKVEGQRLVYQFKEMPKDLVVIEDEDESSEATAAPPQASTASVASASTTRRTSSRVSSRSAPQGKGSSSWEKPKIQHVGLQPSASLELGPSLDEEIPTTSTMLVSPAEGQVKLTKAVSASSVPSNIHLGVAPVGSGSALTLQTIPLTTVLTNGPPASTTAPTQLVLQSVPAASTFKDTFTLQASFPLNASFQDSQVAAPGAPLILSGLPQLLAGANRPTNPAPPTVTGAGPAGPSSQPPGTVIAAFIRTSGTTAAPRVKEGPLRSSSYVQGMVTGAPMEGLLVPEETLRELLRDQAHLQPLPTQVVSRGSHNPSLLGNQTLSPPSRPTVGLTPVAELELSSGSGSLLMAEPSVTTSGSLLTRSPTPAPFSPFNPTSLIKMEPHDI
In assay [12] the target is T9, ELF3 (Homo sapiens, UniProt P78545 1-371).
T9 sequence: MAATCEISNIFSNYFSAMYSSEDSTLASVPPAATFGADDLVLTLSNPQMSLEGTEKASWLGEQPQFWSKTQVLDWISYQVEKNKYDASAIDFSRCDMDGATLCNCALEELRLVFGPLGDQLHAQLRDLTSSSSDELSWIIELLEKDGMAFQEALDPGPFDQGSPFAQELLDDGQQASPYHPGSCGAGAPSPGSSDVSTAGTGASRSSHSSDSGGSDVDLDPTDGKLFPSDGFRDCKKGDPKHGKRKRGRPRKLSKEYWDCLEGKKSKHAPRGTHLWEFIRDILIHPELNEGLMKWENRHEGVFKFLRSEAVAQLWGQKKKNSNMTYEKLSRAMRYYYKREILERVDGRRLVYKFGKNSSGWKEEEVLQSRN
The essentials: as §1

Assay [13] deals with ETV1 (Homo sapiens, UniProt P50549 1-477). The essentials:
as §1

In assay [14] the target is T10, ETV3L (Homo sapiens, UniProt Q6ZN32 1-361).
T10 sequence: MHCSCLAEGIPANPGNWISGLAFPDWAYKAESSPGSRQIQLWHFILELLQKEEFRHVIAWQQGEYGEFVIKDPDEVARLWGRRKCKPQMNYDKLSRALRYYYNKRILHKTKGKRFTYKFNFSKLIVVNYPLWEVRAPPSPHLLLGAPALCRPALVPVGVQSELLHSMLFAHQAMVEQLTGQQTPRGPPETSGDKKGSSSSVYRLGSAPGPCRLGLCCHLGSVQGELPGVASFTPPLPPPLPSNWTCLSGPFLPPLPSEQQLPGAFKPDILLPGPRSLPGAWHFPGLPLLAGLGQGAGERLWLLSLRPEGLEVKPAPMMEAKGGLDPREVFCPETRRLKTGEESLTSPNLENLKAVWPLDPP
The essentials:
as §1

Chain of ETV5 (P41161 whole entry): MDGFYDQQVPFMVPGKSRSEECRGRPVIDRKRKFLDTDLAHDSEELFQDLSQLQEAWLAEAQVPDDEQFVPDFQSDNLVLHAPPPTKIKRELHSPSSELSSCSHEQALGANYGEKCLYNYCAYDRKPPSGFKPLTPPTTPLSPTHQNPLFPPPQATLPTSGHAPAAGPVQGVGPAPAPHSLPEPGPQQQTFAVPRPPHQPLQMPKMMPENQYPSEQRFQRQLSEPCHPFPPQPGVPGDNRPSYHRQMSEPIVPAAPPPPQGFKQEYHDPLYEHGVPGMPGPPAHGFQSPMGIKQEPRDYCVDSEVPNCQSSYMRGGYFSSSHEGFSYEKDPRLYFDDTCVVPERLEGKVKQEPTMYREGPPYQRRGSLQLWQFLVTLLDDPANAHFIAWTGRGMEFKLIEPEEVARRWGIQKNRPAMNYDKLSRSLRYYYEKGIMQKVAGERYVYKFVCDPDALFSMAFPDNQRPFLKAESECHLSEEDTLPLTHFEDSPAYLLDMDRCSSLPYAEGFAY
Chain of ELF1 (P32519 whole entry): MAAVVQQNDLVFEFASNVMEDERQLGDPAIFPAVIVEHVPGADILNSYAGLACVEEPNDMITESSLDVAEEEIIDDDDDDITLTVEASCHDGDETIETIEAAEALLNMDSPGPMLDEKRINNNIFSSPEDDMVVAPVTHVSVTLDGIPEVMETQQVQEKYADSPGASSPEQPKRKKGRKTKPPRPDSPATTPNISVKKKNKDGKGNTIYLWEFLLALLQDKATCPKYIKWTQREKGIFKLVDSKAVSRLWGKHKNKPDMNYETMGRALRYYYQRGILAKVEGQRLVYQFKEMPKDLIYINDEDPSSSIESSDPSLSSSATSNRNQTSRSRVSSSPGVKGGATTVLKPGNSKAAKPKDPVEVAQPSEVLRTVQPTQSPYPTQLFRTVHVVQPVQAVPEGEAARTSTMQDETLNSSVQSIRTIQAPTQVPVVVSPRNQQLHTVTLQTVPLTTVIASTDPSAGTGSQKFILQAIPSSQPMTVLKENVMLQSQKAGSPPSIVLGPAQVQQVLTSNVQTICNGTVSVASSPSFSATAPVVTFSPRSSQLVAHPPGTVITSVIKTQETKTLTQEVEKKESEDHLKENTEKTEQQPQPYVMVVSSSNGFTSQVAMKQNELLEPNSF
Chain of ETV1 (P50549 whole entry): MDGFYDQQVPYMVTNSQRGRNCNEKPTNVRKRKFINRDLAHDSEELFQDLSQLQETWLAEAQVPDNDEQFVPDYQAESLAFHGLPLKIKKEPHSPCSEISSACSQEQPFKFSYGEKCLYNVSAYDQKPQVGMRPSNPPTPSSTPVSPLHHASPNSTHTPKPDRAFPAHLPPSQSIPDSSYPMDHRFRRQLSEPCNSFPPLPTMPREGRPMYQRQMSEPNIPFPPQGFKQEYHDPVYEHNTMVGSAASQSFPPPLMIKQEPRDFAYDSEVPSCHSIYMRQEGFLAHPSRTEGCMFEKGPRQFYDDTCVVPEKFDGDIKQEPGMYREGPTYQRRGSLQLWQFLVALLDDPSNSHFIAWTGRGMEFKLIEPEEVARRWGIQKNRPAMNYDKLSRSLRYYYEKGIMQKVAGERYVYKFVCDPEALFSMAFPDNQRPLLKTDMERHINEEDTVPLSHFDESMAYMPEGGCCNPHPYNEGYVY

With GCTAAC, the binding signal in assay [1] was 1.1 fold enrichment (6-mer frequency, TF over GST control); in [2] it was 1.04 fold enrichment (6-mer frequency, TF over GST control); in assay [3] it was 1.03 fold enrichment (6-mer frequency, TF over GST control); in assay [4], 1.03 fold enrichment (6-mer frequency, TF over GST control); in [5], 1.06 fold enrichment (6-mer frequency, TF over GST control); in [6] it was 1.05 fold enrichment (6-mer frequency, TF over GST control). Further, the binding signal in assay [7] was 1.07 fold enrichment (6-mer frequency, TF over GST control); in assay [8], 1.03 fold enrichment (6-mer frequency, TF over GST control); in assay [9], 1.09 fold enrichment (6-mer frequency, TF over GST control); in assay [10], 1 fold enrichment (6-mer frequency, TF over GST control).

As for GCACAC, the binding signal in [2] was 1.02 fold enrichment (6-mer frequency, TF over GST control); in assay [4], 1.02 fold enrichment (6-mer frequency, TF over GST control); in assay [5] it was 1.02 fold enrichment (6-mer frequency, TF over GST control); in [11], 1.05 fold enrichment (6-mer frequency, TF over GST control); in [7] it was 1.01 fold enrichment (6-mer frequency, TF over GST control); in assay [12], 1.03 fold enrichment (6-mer frequency, TF over GST control). For the same sequence, the binding signal in [13] was 1 fold enrichment (6-mer frequency, TF over GST control); in assay [8] it was 1.12 fold enrichment (6-mer frequency, TF over GST control); in [14] it was 1.04 fold enrichment (6-mer frequency, TF over GST control); in assay [10] it was 1.05 fold enrichment (6-mer frequency, TF over GST control).
